ChEMBL document CHEMBL4296182, “CO-ADD screening of NIH NCI Diversity Set V”
Entries with a potency or affinity are not part of this list.

These molecules were tested on Klebsiella pneumoniae. Conditions: Concentration 20 uM; ASSAY_TEST Inhibition of Bacterial Growth; detection method Absorption (OD600); MEDIA CAMHB; plate type 384well; NBS; CORNING #3640; time 18 hr.

SMILES	Inhibition [%]
CC(=O)OCCN1c2ccccc2Sc2cnccc21	5.46
CCC/C(C)=C/c1ccc(CC)cn1	8.87
OCc1nnn(-c2ccccc2)c1CO	22.49
Clc1ccc(-c2c(C3=NCCCN3)nnn2-c2ccc(Cl)cc2)cc1	18
COc1ccc(C2OC3=Nc4cc(C)c(C)cc4NC3=C2O)cc1 (stereo unspecified)	7.32
CCOC(=O)C(C#N)C(=N)C1C(=O)OC2CCCCC21 (stereo unspecified)	4.77
CC(=O)Nc1ccc(S(=O)(=O)N=S(C)C)cc1	15.05
CCCCSc1cc(O)nc(N)n1	10.64
O=C(Nc1ccc(F)cc1)OCCOc1ccc([N+](=O)[O-])cc1	8.41
COc1cc2oc3cc(C)oc(=O)c3c2cc1OC	14.11
CCOC(=O)/C(C#N)=C/c1cccc(C)c1	6.23
CCNC(=O)Oc1cccnc1O	5.97
Brc1ccc(/N=N/c2ccc3ccccc3n2)cc1	5.4
OCc1cc(O)c(CO)nn1	4.1
C=C(C)CN1C(=O)C(C)S/C1=N/N=C1/SCC(=O)N1C (stereo unspecified)	14.62
CC(=O)CC[N+](C)(C)C.[I-]	4.32
CS(=O)(=O)O.OC(c1cc(C(F)(F)F)nc2c(Cl)cc(Cl)cc12)C1CCCCN1 (stereo unspecified)	9.3
OCCCCc1nccc2c1[nH]c1ccccc12	-0.62
c1ccc(-c2nnc(-c3ccccn3)s2)nc1	4.63
O=c1oc2c(cc1O)oc(=O)c1cc(O)c(O)c(O)c12	31.38
COc1ccc(C(=O)O)nc1C	7.05
